About 83,000 compounds went through this panel and 20% of them were active in at least one assay; those are over-represented in the sample as a whole.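 Values shown are percent growth following 48 h exposure of cells in 96-well plates to a single concentration of compound; below 10 was considered active.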 Active and inactive are the calls of the source.

The subject of the test is HL-60(TB) leukemia. Briefly: NCI-60 one-dose screen, 48 h (100 = growth as untreated, 0 = no growth, -100 = all killed). The note with it: 10 µM unless noted.
Turning to `CN(C)c1ncnc2c1ncn2C1CCCCO1` (stereo not given), the growth was 96.3% (inactive).

For `O=S(=O)(NCCNc1cc(-c2cn(-c3ccccc3)nc2-c2cccc(O)c2)ccn1)c1ccc(C(F)(F)F)cc1`, the growth was 8.76% (active).

As to `CCN(CC)C(=O)c1cccnc1`, the growth was 93.8% (inactive).

Consider `Cc1cc(NCCCCNc2ccnc3cc(Cl)ccc23)nc(Nc2ccc(C(=O)N3CCCCC3)cc2)n1`, for which the growth was -59.3% (active).

Take `O=c1c2cccc3c(Nc4ccc(Br)cn4)ccc(c32)c2nc3ccccc3n12`: the growth is 128% (inactive).

Consider `COC(=O)[C@]12CC[C@@H](C)[C@H](C)[C@@H]1C1=CC[C@@H]3[C@@]4(C)C=C(O)C(=O)C(C)=C4CC[C@@]3(C)[C@]1(C)CC2`, for which the growth was 4.09% (active).

Take `CCCCCCCCCCCCCCCCCCNC(=O)[C@H]1CSC(c2ccc(F)c(OC)c2)N1` (stereo not given in full): the growth was -68% (active).

For `COc1ccc(/C=C/C(=O)c2ccc(-n3cc(CN4CCN(c5cc6c(cc5F)c(=O)c(C(=O)O)cn6C5CC5)CC4)nn3)cc2)cc1`, the growth was 85.9% (inactive).

Turning to `Cn1cc(C2=C(c3cccc4ccccc34)C(=O)NC2=O)c2cc(Br)ccc21`, the growth was 107% (inactive).

In the case of `O=C(CCCCCn1c2ccccc2c2c3c(c4c5ccccc5[nH]c4c21)C(=O)N(O)C3=O)N1CCOCC1`, the growth is 44.6% (inactive).

Take `CC[C@H]1CCC/C=C/[C@@H]2C[C@H](O)C[C@H]2[C@H](O)/C=C/C(=O)O1`: the growth was -0.414% (active).

For `NS(=O)(=O)c1ccc(C(=O)N/N=C(\CS(=O)(=O)c2ccccc2)c2cc3cc(Br)ccc3o2)cc1`, the growth is 115% (inactive).

As to `C/C(=C(/c1ccc(Cl)cc1)c1ccc(OCCN2CCCCC2)cc1)c1ccccc1`, the growth was 61.8% (inactive).

As for `O=S(=O)(NCCCNc1nccc(-c2c(-c3cccc(F)c3)nc3occn23)n1)c1cccc2ccccc12`, the growth was -26.8% (active).

On to `CCOC(=O)CCC[P+](c1ccccc1)(c1ccccc1)c1ccccc1`, for which the growth is 37.7% (inactive).

On to `Cc1ccc(C)c2c1C(O)(C#Cc1ccccc1)c1ccccc1C2(O)C#Cc1ccccc1` (stereo not given), for which the growth was 35.6% (inactive).

Regarding `COc1cc(-c2nc3sccn3c2-c2ccnc(NCCNS(=O)(=O)c3ccccc3)n2)ccc1F`, the growth was 60.2% (inactive).

On to `Cc1oc2c(c1C(=O)N1CC[C@@H](N)C1)C(=O)c1c(c(O)c3ccccc3c1O)C2=O`, for which the growth is -22.8% (active).

Consider `COc1ccc(/C(C)=N/NC(=O)CSc2nc3ccccc3c(=O)n2Cc2ccc(S(N)(=O)=O)cc2)c(OC)c1`, for which the growth is 102% (inactive).

Take `C=C(C)[C@@H]1CC[C@]2(C)[C@H](CC=C3[C@@H]4CC(C)(C)CC[C@]4(CO)CC[C@]32C)[C@@]1(C)CCCN`: the growth was -68.9% (active).

`COCCNC(=O)Nc1ccc2nc(-c3cccs3)c(-c3cccs3)nc2c1`: the growth is 81.5% (inactive).

As to `CN(C)c1cc(NN=C(c2ccc(O)cc2)c2ccc(O)cc2)c([N+](=O)[O-])cc1[N+](=O)[O-]`, the growth is 127% (inactive).

For the molecule `CCOC(=O)n1cc(-c2nonc2-c2cn(C)c3ncccc23)c2ccccc21`, the growth was 84.7% (inactive).

Take `OCCNc1nc(Nc2ccc(Cl)c(Cl)c2)nc2ccccc12`: the growth is 44.4% (inactive).

With `CC(=O)[C@H]1CC[C@H]2[C@@H]3CC[C@@H]4CC=C(C=O)C[C@]4(C)[C@H]3CC[C@]12C`, the growth is 78.2% (inactive).

As to `CC1(C)CC(=O)C2=C(C1)N(c1ccc(F)cc1F)C(N)=C(C#N)C2c1cc(Br)ccc1F` (stereo not given), the growth was 99.4% (inactive).

For the molecule `CC[n+]1ccc2c(c1)C(=O)c1nccc3c1c-2nc1ccccc13`, the growth is -31.8% (active).

Consider `COc1cc2ncnc(-n3ncc4cc(NC(=O)Nc5ccc(Cl)c(C)c5)ccc43)c2cc1OC`, for which the growth is 114% (inactive).

On to `ClC1C2CC(c3ccccc32)C1Cl` (stereo not given), for which the growth was 131% (inactive).

Consider `COc1ccc(/C=C(\C#N)n2nnc3cc(F)c(F)cc32)c(OC)c1OC`, for which the growth was 10.4% (inactive).

Take `COc1cc2oc(-c3cccc(NC(=O)c4ccc5c(c4)OCO5)c3)cc(=O)c2c(OC)c1OC`: the growth is 34.6% (inactive).

On to `CCCC#CCN(CC)CC`, for which the growth was 96.6% (inactive).

`S=c1[nH]nc(-c2cc3ccc2CCc2ccc(cc2)CC3)n1C1CC1`: the growth was 106% (inactive).

Consider `COC(=O)CCC/C=C\C[C@H]1C=CC(=O)/C1=C/C[C@@H](O)C/C=C\CC(F)(F)F`, for which the growth is 1.03% (active).

Turning to `CCNC(=O)Oc1ccc(/C(=C(\C)c2ccc(Cl)cc2)c2ccc(OCCN3CCCCC3)cc2)cc1`, the growth was 16.8% (inactive).

As to `CC1=C(C(=O)n2c3ccccc3c3ccccc32)C(c2cccc([N+](=O)[O-])c2)C(C(=O)n2c3ccccc3c3ccccc32)=C(C)N1`, the growth is 91% (inactive).

In the case of `O=[N+]([O-])c1ccc(-c2nc(Cl)c3c(n2)CCCC3)o1`, the growth was 93.8% (inactive).

Turning to `CCN(CC)CCOc1ccc(/C(=C(\C)c2ccc(OC)c(F)c2)c2ccc(Cl)cc2)cc1`, the growth was 68.6% (inactive).

In the case of `FC(F)(F)c1cc(CNc2nc(Cl)ncc2Br)cc(C(F)(F)F)c1`, the growth is 85.2% (inactive).

In the case of `CC1CCN(CCCCCOc2ccc3oc4cc(Cl)ccc4c(=O)c3c2)CC1`, the growth was 43.4% (inactive).
